This note sets out measurements from PubChem BioAssay (NCI).

The panel holds about 83,000 compounds, 20% with a hit somewhere; the sample as a whole holds those more often.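 Each cell line was grown in a 96-well plate and treated with one concentration of compound for 48 hours. Values below 10 were considered active.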 Unmarked numbers belong to inactive results. Calls of active or inactive are those of the source.

Some test systems named below: NCI-H23 lung; NCI-H226 lung; NCI-H322M lung; HOP-62 NSCLC; NCI-H460 lung; NCI-H522 lung; A549/ATCC NSCLC; 786-0 renal; COLO 205 colon; DU-145 prostate; K-562 leukemia; MALME-3M melanoma; MDA-MB-231 breast; RXF 393 renal; SF-268 CNS; SF-295 CNS; SF-539 CNS; UACC-257 melanoma; M14 melanoma.
What all share (test): NCI-60 one-dose screen, 48 h (100 = growth as untreated, 0 = no growth, -100 = all killed)
Holding throughout (conditions): 10 µM unless noted

As to `Cc1cc2ncc(-c3cc4ccccc4c(N4CCN(C)CC4)n3)nc2cc1C`, the growth was 70.7% in the experiment on NCI-H23 lung; 91.9% in the experiment with NCI-H226 lung; 47.7% in the experiment on NCI-H322M lung; 82.9% in the experiment on HOP-62 NSCLC; -77.9% (active) in the experiment on NCI-H460 lung; 75.5% in the experiment with NCI-H522 lung. Moreover, the growth was 54% in the experiment on A549/ATCC NSCLC; 61.3% in the experiment with 786-0 renal; -57.9% (active) in the experiment on COLO 205 colon; 33.6% with DU-145 prostate; -50.7% (active) in the experiment on K-562 leukemia; -69.1% (active) with MALME-3M melanoma. The growth in the experiment with MDA-MB-231 breast is 18.6%; in the experiment with RXF 393 renal, -71.8% (active); in the experiment on SF-268 CNS, 62.7%; in the experiment with SF-295 CNS, 10.2%; with SF-539 CNS, -2.53% (active); in the experiment on UACC-257 melanoma, 99.1%. Also, the growth in the experiment on M14 melanoma is -85.7% (active).

On to `O=S(=O)(Nc1ccc(I)cc1Cl)c1ccc(-c2cnc(C3CC3)o2)cc1`, for which the growth in the experiment on NCI-H23 lung is 45.4%; in the experiment on NCI-H226 lung, 62.5%; in the experiment with NCI-H322M lung, 64.8%; in the experiment with HOP-62 NSCLC it was 52.7%; with NCI-H460 lung it was 28.8%; in the experiment with NCI-H522 lung, 34%. Moreover, the growth is 54.6% in the experiment on A549/ATCC NSCLC; 40.4% in the experiment with 786-0 renal; 50.2% in the experiment on COLO 205 colon; 50.2% in the experiment on DU-145 prostate; 19.8% in the experiment with K-562 leukemia; 47.3% in the experiment on MALME-3M melanoma. Further, the growth in the experiment with MDA-MB-231 breast is 57.5%; in the experiment on RXF 393 renal it was -4.05% (active); in the experiment on SF-268 CNS it was 58.9%; in the experiment on SF-295 CNS, 2.33% (active); in the experiment on SF-539 CNS, 21.4%; in the experiment with UACC-257 melanoma, 58.5%. The growth in the experiment with M14 melanoma is 29.6%.

Consider `CCN(CC)CCn1c2ccc(O)cc2c2sc3cc(OC)ccc3c(=O)c21`, for which the growth with NCI-H23 lung is 28.5%; in the experiment with NCI-H226 lung it was 72.6%; with NCI-H322M lung, 26.2%; with HOP-62 NSCLC, 26.2%; in the experiment with NCI-H460 lung, 1.49% (active); in the experiment with NCI-H522 lung, 30.1%. Further, the growth is 13.2% in the experiment with A549/ATCC NSCLC; 33.3% in the experiment with 786-0 renal; 17.9% in the experiment with COLO 205 colon; 17.2% in the experiment on DU-145 prostate; -34.8% (active) in the experiment on K-562 leukemia; 28.2% with MALME-3M melanoma. The growth in the experiment with MDA-MB-231 breast is 31.6%; in the experiment on RXF 393 renal, 35%; in the experiment on SF-268 CNS it was 48.1%; in the experiment with SF-295 CNS, 13.9%; in the experiment with SF-539 CNS, -74.4% (active); in the experiment on UACC-257 melanoma, 80%. Moreover, the growth with M14 melanoma was 0.234% (active).

For the compound `O=C1CCCC2=C1C(c1c[nH]c3ccc(Br)cc13)Cc1cc(Br)ccc1N2` (stereo not given), the growth with NCI-H23 lung is 45.8%; in the experiment on NCI-H226 lung, 68.8%; in the experiment on NCI-H322M lung it was 54.2%; in the experiment on HOP-62 NSCLC, 41.2%; in the experiment on NCI-H460 lung, 17.3%; in the experiment with NCI-H522 lung, 12.8%. Further, the growth in the experiment with A549/ATCC NSCLC was 43.7%; in the experiment on 786-0 renal, 41.2%; in the experiment on COLO 205 colon, 42.5%; in the experiment on DU-145 prostate, 57.6%; in the experiment on K-562 leukemia, 19.8%; with MALME-3M melanoma it was 49.3%. Further, the growth in the experiment on MDA-MB-231 breast is 40%; in the experiment on RXF 393 renal, 50.1%; with SF-268 CNS, 51.8%; in the experiment on SF-295 CNS it was -9.43% (active); in the experiment on SF-539 CNS it was 28.6%; with UACC-257 melanoma, 80%.

Take `COC(=O)c1[nH]nc2c1C1(C(=O)N(C)c3ccccc31)C(C#N)=C(N)O2` (stereo not given): the growth is 93.4% in the experiment with NCI-H23 lung; 99.2% with NCI-H226 lung; 94.1% in the experiment on NCI-H322M lung; 118% in the experiment on HOP-62 NSCLC; 106% with NCI-H460 lung; 99.5% with NCI-H522 lung. The growth with A549/ATCC NSCLC was 101%; with 786-0 renal, 102%; with COLO 205 colon, 110%; in the experiment on DU-145 prostate, 102%; in the experiment on K-562 leukemia, 113%; in the experiment with MALME-3M melanoma it was 103%. For the same compound, the growth was 107% in the experiment on MDA-MB-231 breast; 114% in the experiment with RXF 393 renal; 97.3% in the experiment with SF-268 CNS; 118% in the experiment on SF-295 CNS; 96.5% in the experiment with SF-539 CNS; 103% in the experiment with UACC-257 melanoma. For the same compound, in the experiment on M14 melanoma, the growth is 104%.

As to `CCNC(=O)N1CCc2cc(OC)c(OCCc3ccc(OC)c(N)c3)cc2C1c1ccc(C)cc1C` (stereo not given), the growth with NCI-H23 lung was 20%; with NCI-H226 lung, 42.9%; in the experiment on NCI-H322M lung, 40.7%; with HOP-62 NSCLC, 26.9%; in the experiment with NCI-H460 lung, 2.6% (active); in the experiment on NCI-H522 lung it was -30.2% (active). Besides, the growth in the experiment on A549/ATCC NSCLC is 9.14% (active); in the experiment with 786-0 renal, 13.3%; in the experiment on COLO 205 colon it was 13.3%; in the experiment on DU-145 prostate it was 16.4%; in the experiment on K-562 leukemia, 15.1%; in the experiment with MALME-3M melanoma, 62.6%. Also, the growth in the experiment with MDA-MB-231 breast was 15%; in the experiment on RXF 393 renal, 7.54% (active); with SF-268 CNS it was 26.1%; with SF-295 CNS, 16.1%; with SF-539 CNS it was 13.6%; in the experiment with UACC-257 melanoma it was 49.1%. Further, the growth with M14 melanoma is 16.5%.

As for `N#C/C(=C\c1ccc(-c2ccc(Cl)cc2Cl)o1)c1ccc(F)cc1`, the growth was 87.7% in the experiment on NCI-H23 lung; 5.86% (active) in the experiment with NCI-H226 lung; 93.4% in the experiment with NCI-H322M lung; 82.2% in the experiment on HOP-62 NSCLC; 90.7% in the experiment on NCI-H460 lung; 88.1% in the experiment on NCI-H522 lung. Besides, the growth with A549/ATCC NSCLC was 100%; in the experiment on 786-0 renal, 94%; in the experiment with COLO 205 colon, 100%; in the experiment with DU-145 prostate, 102%; with K-562 leukemia, 92.5%; in the experiment on MALME-3M melanoma it was 98.7%. Besides, the growth in the experiment with MDA-MB-231 breast was 83.4%; with RXF 393 renal, 67.5%; in the experiment on SF-268 CNS, 92.3%; in the experiment with SF-295 CNS it was 99.8%; in the experiment with SF-539 CNS, 89.9%; with UACC-257 melanoma it was 104%.

As for `CCOC(=O)c1c(Nc2ccccc2)nn2c(-c3ccc(OC)cc3)ccnc12`, the growth in the experiment with NCI-H23 lung was 86%; in the experiment with NCI-H226 lung, 93.5%; with NCI-H322M lung it was 87.1%; in the experiment with HOP-62 NSCLC it was 95.3%; in the experiment on NCI-H460 lung, 93.5%; in the experiment on NCI-H522 lung, 88.1%. Further, the growth in the experiment on A549/ATCC NSCLC was 88.7%; with 786-0 renal, 64.5%; with COLO 205 colon it was 99.9%; with DU-145 prostate it was 90.8%; with K-562 leukemia it was 45.3%; with MALME-3M melanoma, 87.6%. Besides, the growth was 79.4% with MDA-MB-231 breast; -2.68% (active) with RXF 393 renal; 101% with SF-268 CNS; 89.5% in the experiment on SF-295 CNS; 83.8% with SF-539 CNS; 110% with UACC-257 melanoma. The growth in the experiment with M14 melanoma was 96%.
